The target in test [1] is Progesterone receptor (Homo sapiens) (UniProt P06401). The test can be described thus: qHTS assay to identify small molecule antagonists of the progesterone receptor (PR) signaling pathway (AID 1346795; active = well fitted inhibition curve with a large enough effect in the signal ratio in the repeat runs, not every such curve was filed as active; the % refers to the signal ratio; note: potency is the fitted concentration of half-maximal effect). The method in brief:
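PR-UAS-bla HEK293T cells carrying a UAS-driven beta-lactamase reporter were plated in medium with 2% charcoal-stripped FBS and rested 6 hr at 37C. Compounds were added with 1 nM R5020 (final) for 16 hr, then FRET substrate loaded 2 hr at room temperature.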
A general note: Quantitative high-throughput screening tests each substance at several concentrations.

Test [2] can be described thus: qHTS assay to identify small molecule antagonists of the progesterone receptor (PR) signaling pathway - cell viability counter screen (AID 1346798). Note: series mostly up to about 92 µM; nearly all actives have a fitted effect of over 50% in size. The gist of the method:
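PR-UAS-bla HEK293T cells in medium with 2% charcoal-stripped FBS were treated with compounds plus R5020 for 16 hr at 37C. Cell viability was then read by CellTiter-Glo luminescence after 30 min at room temperature in the same wells.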

A short description of test [3]: qHTS assay to identify small molecule agonists of the progesterone receptor (PR) signaling pathway - cell viability counter screen (AID 1346799; calls by dose curve; note: nearly all actives have a fitted effect of over 45% in size). The gist of the method:
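PR-UAS-bla HEK293T cells, 3,000 per well in medium with 2% charcoal-stripped FBS, were preincubated 6 hr at 37C, then exposed to compounds for 16 hr; viability was read as CellTiter-Glo luminescence after 30 min at room temperature.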

Test [4] can be described thus: qHTS assay to identify small molecule antagonists of the TGF-beta/Smad signaling pathway - cell viability counter screen (AID 1346824). Note: nearly all actives have a fitted effect of over 50% in size. The method in brief: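 Cytotoxicity counter-screen run in the same wells as the beta-lactamase Smad reporter read: CellTiter-Glo luminescence after 30 min at room temperature. HEK 293T SBE-bla cells had 5 hr compound exposure at 37 C with TGF-beta1 (0.25 ng/mL stock).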

Test [5] is described as follows: qHTS assay to identify small molecule agonists of the TGF-beta/Smad signaling pathway - cell viability counter screen (AID 1346829). Note: top concentration of the series differs between compounds; nearly all actives have a fitted effect of over 45% in size. The method in brief:
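Cytotoxicity counter screen: CellTiter-Glo luminescence (30 min, room temperature) measured in the SBE-bla HEK 293T reporter wells after 5 hr compound treatment at 37 C and the 2 hr substrate step.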

Test [6] in a line: qHTS assay to identify small molecule agonists of the TGF-beta/Smad signaling pathway (AID 1346859; active = well fitted activation curve with a large enough effect in the signal ratio in the repeat runs, not every such curve was filed as active; the % refers to the signal ratio; note: series mostly up to about 77 µM). The gist of the method: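 HEK 293T cells stably carrying a beta-lactamase reporter driven by the Smad binding element were seeded overnight, exposed to DMSO-dissolved compounds for 5 hr at 37 C, 5% CO2, then loaded with FRET substrate for 2 hr at room temperature.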
Test [7] concerns the target Thyrotropin-releasing hormone receptor (Homo sapiens) (UniProt P34981). The test can be described thus: qHTS assay to identify small molecule antagonists of the thyrotropin-releasing hormone receptor (TRHR) signaling pathway (AID 1346877; active = well fitted inhibition curve with a large enough effect in the repeat runs, not every such curve was filed as active; note: series mostly up to about 51 µM). The gist of the method:
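Screening used HEK293 cells engineered with TRHR, with a brief 5 min room-temperature compound exposure preceding addition of TRH to 1 nM. The read-out was kinetic calcium-dye fluorescence, concentration-response from 15 doses in triplicate.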

Test [8] has the same target. In words: qHTS assay to identify small molecule agonists of the thyrotropin-releasing hormone receptor (TRHR) signaling pathway (AID 1346891; calls by dose curve; note: series mostly up to about 58 µM). The method in brief:
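TRHR-expressing HEK293 cells were plated 18 h at 37 °C/5% CO2, loaded with calcium dye 2 h at 37 °C, then given compound in DMSO; fluorescence was read kinetically for 3 min at 1 s intervals.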

The nature of test [9]: Human pregnane X receptor (PXR) small molecule agonists, qHTS cell viability counter screen (AID 1346977). Note: nearly all actives have a fitted effect of over 50% in size. The gist of the method: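 PXR-Luc HepG2 cells in medium with 5% charcoal-stripped FBS were pre-incubated 5hr, then exposed to compounds for 24hr at 37C. Viability was read in the same wells by CellTiter-Fluor fluorescence, reagent added after 23hr with a 1hr incubation.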

Test [10] can be described thus: Caspase-3/7 induction in HepG2 cells by small molecules, qHTS assay (AID 1346978). Note: nearly all actives have a fitted effect of over 15% in size. The gist of the method:
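Caspase-3/7 induction was measured by Caspase-Glo 3/7 luminescence (30 min, room temperature) after a 17 hr compound exposure of wild-type HepG2 cells seeded at 2,000 per well and pre-incubated 5 hr.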

Test [11] in a line: Caspase-3/7 induction in CHO-K1 cells by small molecules, qHTS assay (AID 1346980). Note: nearly all actives have a fitted effect of over 15% in size. The method in brief: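 Luminescent Caspase-Glo 3/7 read (30min, room temperature) quantified apoptosis induction. Cells were wild-type CHO-K1, treated with compound for 17hr at 37 C and 5% CO2.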
A short description of test [12]: Caspase-3/7 induction in HepG2 cells by small molecules, qHTS cell viability counter screen (AID 1346981). Note: series mostly up to about 92 µM; nearly all actives have a fitted effect of over 30% in size. The gist of the method:
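Multiplexed with the caspase-3/7 assay: HepG2 cells, 16 hr compound treatment, CellTiter-Fluor viability detection by fluorescence.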

In test [13] the target is Nuclear receptor subfamily 1 group I member 2 (Homo sapiens) (UniProt O75469). The test can be described thus: Human pregnane X receptor (PXR) small molecule agonists, qHTS assay (AID 1346982). Note: nearly all actives have a fitted effect of over 35% in size. Note: potency is the fitted concentration of half-maximal effect. The method in brief: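 We seeded PXR-Luc HepG2 cells in assay medium containing 5% charcoal-stripped FBS, added compounds 5 hr later, incubated 24 hr, and read luminescence with ONE-Glo reagent.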
Chain of Nuclear receptor subfamily 1 group I member 2 (Homo sapiens) (O75469 whole entry, looked up): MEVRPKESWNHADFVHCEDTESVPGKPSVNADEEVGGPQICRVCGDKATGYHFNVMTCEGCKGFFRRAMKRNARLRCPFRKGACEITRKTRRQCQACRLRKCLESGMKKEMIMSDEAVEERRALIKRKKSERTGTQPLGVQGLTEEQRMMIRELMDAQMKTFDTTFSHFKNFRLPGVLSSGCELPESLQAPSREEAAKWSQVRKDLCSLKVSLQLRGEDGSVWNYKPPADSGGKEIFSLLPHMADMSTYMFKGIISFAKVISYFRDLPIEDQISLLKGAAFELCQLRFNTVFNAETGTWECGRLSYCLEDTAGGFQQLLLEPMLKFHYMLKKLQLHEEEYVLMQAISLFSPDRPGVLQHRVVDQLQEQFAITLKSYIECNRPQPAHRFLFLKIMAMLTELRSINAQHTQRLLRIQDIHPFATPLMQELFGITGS

Test [14] addresses Cytochrome P450 2D6 (Homo sapiens) (UniProt P10635). The test can be described thus: Cytochrome P450 Family 2 Subfamily D Member 6 (CYP2D6) small molecule antagonists: luciferase reporter qHTS assay (AID 1671196). Note: nearly all actives have a fitted effect of over 50% in size. Note: potency is the fitted concentration of half-maximal effect. The method in brief:
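Luminescence (RLU), read 20 min after detection reagent, indicated CYP2D6 conversion of proluciferin to luciferin during a 1 h NADPH-dependent reaction at room temperature.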
In general terms: In a reporter assay the amount or activity of a reporter protein is the signal.

For test [15], the target named is Cytochrome P450 2C19 (Homo sapiens) (UniProt P33261). In words: Cytochrome P450 Family 2 Subfamily C Member 19 (CYP2C19) small molecule antagonists: luciferase reporter qHTS assay (AID 1671197). Note: nearly all actives have a fitted effect of over 65% in size. Note: potency is the fitted concentration of half-maximal effect. The gist of the method: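 Luminescent readout of CYP2C19 activity: luciferin product detected 20 min after adding detection reagent. Before that, compound and enzyme-substrate mix preincubated 10 min at room temperature; NADPH-regenerating system started a 1 h, 37C reaction. Ketoconazole as positive control.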
Chain of Cytochrome P450 2C19 (Homo sapiens) (P33261 whole entry, looked up): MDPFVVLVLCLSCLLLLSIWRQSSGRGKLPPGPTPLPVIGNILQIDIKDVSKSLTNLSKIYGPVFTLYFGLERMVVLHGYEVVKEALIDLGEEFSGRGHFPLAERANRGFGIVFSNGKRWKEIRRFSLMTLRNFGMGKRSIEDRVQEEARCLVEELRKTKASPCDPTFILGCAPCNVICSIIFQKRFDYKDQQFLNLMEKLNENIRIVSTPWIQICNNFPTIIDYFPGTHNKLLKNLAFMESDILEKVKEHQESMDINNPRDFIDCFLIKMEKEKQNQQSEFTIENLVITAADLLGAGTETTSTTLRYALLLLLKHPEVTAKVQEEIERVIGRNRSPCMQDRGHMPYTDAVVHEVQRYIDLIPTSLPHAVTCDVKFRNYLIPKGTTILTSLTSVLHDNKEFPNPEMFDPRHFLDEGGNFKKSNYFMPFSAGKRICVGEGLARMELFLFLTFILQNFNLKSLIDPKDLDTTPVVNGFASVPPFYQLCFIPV

The target of test [16] is Progesterone receptor (Homo sapiens) (UniProt P06401). In words: qHTS assay to identify small molecule agonists of the progesterone receptor (PR) signaling pathway (AID 1346784; calls by dose curve; note: nearly all actives have a fitted effect of over 30% in size). The method in brief:
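PR-UAS-bla HEK 293T cells carrying a UAS-driven beta-lactamase reporter were seeded in medium with 2% charcoal-stripped FBS, preincubated 6 hr at 37C, then exposed to compounds in DMSO for 16 hr; agonism was read by LiveBLAzer B/G FRET fluorescence.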

In test [17] the target is Nuclear receptor subfamily 1 group I member 2 (Rattus norvegicus) (UniProt Q9R1A7). In words: Rat pregnane X receptor (rPXR) activation by small molecules, qHTS assay (AID 1346983). Note: nearly all actives have a fitted effect of over 20% in size. The settings on record: rPXR luciferase reporter cells, One-Glo luminescence, 24 h; active compounds read high. The gist of the method:
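Luminescent readout (One-Glo luciferase, 30 min room temperature) followed 24 hr compound treatment at 37 C of rPXR cells plated 2,000 per well and preincubated 5hr; qHTS format with compounds delivered in DMSO.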

Test [18] is described as follows: Caspase-3/7 induction in CHO-K1 cells by small molecules, qHTS cell viability counter screen (AID 1346979). Note: nearly all actives have a fitted effect of over 35% in size. The gist of the method: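 Wild-type CHO-K1 cells were seeded at 1,500 per well, rested 5hr at 37 C, then exposed to compounds in DMSO. After 16hr, CellTiter-Fluor reagent was added and fluorescence read 1hr later as the viability measure.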

Unmarked numbers belong to inactive results. Inconclusive results are not listed. Activity calls are given as the source filed them. Unless noted, calls come from the whole dose curve; as a rule, active = well fitted curve in the direction sought with a large enough effect in the repeat runs; inconclusive = weak or mixed curves; inactive = no such curve, though single readings can be large; an effect the other way counts as inactive or inconclusive.
% is set by controls: 0 for no effect and ±100 for the full control effect.

Chain of Thyrotropin-releasing hormone receptor (Homo sapiens) (P34981 whole entry, looked up): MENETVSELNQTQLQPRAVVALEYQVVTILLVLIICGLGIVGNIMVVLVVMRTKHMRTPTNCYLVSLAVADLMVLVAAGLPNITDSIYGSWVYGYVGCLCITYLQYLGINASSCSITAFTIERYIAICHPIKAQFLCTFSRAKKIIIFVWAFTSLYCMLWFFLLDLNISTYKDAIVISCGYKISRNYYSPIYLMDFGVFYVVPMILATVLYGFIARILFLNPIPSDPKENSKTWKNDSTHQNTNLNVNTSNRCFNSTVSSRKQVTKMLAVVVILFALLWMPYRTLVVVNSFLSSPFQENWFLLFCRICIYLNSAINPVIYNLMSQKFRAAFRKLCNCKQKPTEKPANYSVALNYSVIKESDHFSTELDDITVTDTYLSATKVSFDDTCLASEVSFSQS
Chain of Cytochrome P450 2D6 (Homo sapiens) (P10635 whole entry, looked up): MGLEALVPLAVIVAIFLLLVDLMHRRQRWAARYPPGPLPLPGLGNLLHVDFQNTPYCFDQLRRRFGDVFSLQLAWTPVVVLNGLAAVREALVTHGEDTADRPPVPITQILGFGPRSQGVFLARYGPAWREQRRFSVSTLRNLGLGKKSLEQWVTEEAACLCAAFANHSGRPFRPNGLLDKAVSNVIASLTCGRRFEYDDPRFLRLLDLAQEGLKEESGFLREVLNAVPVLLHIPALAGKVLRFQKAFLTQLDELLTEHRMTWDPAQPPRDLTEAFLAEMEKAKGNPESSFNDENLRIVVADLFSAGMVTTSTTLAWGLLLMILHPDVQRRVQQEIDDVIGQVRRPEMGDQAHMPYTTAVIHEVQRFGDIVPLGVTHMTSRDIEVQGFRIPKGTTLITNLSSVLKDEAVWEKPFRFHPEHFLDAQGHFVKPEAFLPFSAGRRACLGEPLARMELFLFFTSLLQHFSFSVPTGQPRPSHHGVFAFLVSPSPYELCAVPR
Chain of Progesterone receptor (Homo sapiens) (P06401 whole entry, looked up): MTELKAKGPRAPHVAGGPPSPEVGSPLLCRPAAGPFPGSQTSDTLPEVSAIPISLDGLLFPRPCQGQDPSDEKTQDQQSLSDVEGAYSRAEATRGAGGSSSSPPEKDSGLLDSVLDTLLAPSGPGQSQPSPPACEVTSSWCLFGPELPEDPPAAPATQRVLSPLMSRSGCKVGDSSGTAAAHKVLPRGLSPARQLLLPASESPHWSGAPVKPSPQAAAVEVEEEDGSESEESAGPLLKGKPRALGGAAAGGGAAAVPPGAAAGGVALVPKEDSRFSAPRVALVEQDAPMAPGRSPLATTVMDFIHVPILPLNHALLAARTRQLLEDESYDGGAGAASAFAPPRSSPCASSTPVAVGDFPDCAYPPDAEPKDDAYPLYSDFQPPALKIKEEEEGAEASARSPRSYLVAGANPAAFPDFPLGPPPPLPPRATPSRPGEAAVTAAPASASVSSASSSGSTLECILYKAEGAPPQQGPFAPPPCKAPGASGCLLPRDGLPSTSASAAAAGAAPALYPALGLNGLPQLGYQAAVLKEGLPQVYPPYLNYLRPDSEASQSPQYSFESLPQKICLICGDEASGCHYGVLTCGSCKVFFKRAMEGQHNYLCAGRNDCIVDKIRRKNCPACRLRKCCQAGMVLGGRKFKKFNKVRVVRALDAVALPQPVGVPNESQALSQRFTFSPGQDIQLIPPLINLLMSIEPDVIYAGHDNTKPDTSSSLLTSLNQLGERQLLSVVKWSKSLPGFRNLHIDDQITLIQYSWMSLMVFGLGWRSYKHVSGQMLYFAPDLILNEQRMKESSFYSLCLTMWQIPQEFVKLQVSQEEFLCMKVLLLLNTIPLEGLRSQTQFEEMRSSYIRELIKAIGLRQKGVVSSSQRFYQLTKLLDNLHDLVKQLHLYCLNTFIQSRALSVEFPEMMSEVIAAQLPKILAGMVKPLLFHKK
Chain of Nuclear receptor subfamily 1 group I member 2 (Rattus norvegicus) (Q9R1A7 whole entry, looked up): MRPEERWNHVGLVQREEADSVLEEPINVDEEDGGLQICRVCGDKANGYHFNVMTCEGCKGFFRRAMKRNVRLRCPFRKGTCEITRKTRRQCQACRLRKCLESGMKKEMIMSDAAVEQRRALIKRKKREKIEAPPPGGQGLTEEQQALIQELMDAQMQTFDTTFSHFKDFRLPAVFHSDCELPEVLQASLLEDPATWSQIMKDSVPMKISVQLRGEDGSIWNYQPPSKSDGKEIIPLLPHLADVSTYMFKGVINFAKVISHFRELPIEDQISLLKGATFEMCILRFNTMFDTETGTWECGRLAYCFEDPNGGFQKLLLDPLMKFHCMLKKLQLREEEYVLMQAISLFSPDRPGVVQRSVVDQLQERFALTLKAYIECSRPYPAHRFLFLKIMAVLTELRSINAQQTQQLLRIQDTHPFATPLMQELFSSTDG

`CCC(C=O)CC`: the Potency entry in test [1], in [2], in [3], in [9], in test [10] and in test [12] was “inactive” throughout. For the same compound, the Potency entry in test [13], in [14] and in [15] was “inactive” each time. The outcome in test [4], in test [5], in test [6], in test [7], in test [8] and in [11] was inactive.
Take `C[C@@H]1O[C@@H](O[C@@H]2[C@@H](O)[C@H](OCCc3ccc(O)c(O)c3)O[C@H](CO[C@@H]3O[C@H](CO)[C@@H](O)[C@H](O)[C@H]3O)[C@H]2OC(=O)/C=C/c2ccc(O)c(O)c2)[C@H](O)[C@H](O)[C@H]1O`: the Potency entry in test [2], in test [3], in [10], in test [12], in test [13] and in test [14] was “inactive” each time. Also, the Potency result in [15] was “inactive”. In addition, the call in test [5], in test [7], in test [8] and in [11] was inactive.
As to `CC1=C(C(=O)O)N2C(=O)[C@@H](NC(=O)[C@H](N)c3ccc(O)cc3)[C@H]2SC1`, the Potency entry in test [16], in [3], in test [9], in test [10] and in test [12] was “inactive” in each case. Also, the result in test [5] and in [11] was inactive. For the same compound, in test [17], the max activation is -3.3%.
For the compound `COc1ccc2nc(SCc3ncc(C)c(OC)c3C)[nH]c2c1`, the Potency result in test [16], in test [2], in test [3], in test [9], in test [10] and in [18] was “inactive” each time. In addition, the Potency entry in test [12] is “inactive”. For the same compound, the result in [5] and in [11] was inactive. Besides, the Potency was 23.7 µM (active) in test [13], 27.5 µM (active) in test [14] and 2.19 µM (active) in [15].
As for `O=C(/N=N/C(=O)OCc1ccccc1)OCc1ccccc1`, the Potency result in [16], in test [2], in [3], in test [9], in test [10] and in test [18] was “inactive” throughout. Also, the Potency result in test [12] and in [14] was “inactive” throughout. Further, the outcome in test [5], in test [6], in test [7] and in test [11] was inactive. Further, the results for the Potency in [13] and in [15] were 30.6 µM (active) and 1.78 µM (active), respectively.
As to `Cc1[nH]cnc1-c1ccc(Cl)cc1`, the Potency entry in [16], in [2], in test [9], in test [10], in test [18] and in [12] was “inactive” in each case. The outcome in [4], in test [5], in test [6], in test [7], in test [8] and in [11] was inactive. The Potency in [14] is 13.8 µM (active); in test [15], 15.5 µM (active).
For the compound `O=C(OCC(O)CO)c1ccccc1Nc1ccnc2c(C(F)(F)F)cccc12` (stereo not drawn), the Potency is 29.8 µM (active) in test [1] and 0.347 µM (active) in test [15]. For the same compound, the result in [4], in [5], in test [6], in test [7], in test [8] and in test [11] was inactive. Further, the Potency entry in test [9], in [10] and in [12] was “inactive” in each case.
For the compound `CCOCCOCCOCC`, the Potency entry in test [2], in test [3], in test [9], in [10], in test [18] and in [12] was “inactive” throughout. The Potency entry in test [13] and in [15] was “inactive” each time. Moreover, the compound was classed as inactive in test [4], in [5], in test [6], in test [7], in test [8] and in test [11].
In the case of `CCC(C)NC(N)=O` (stereo not drawn), the Potency entry in test [2], in test [3], in [9], in [12], in test [13] and in [15] was “inactive” in each case. The outcome in [4], in test [5] and in test [11] was inactive.
